# Measured values reported in PubChem BioAssay.
# How the values were obtained:
# [1] = tested on: Human papillomavirus type 1a protein E7 (residues 44-93); assay: small molecules binding HPV E7 44-93 – biochemical, small-molecule microarray, residues 44-93, 635 nm fluorescence, primary screen (AID 1108); settings: fluorescence 635 nm, higher = more signal;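 note: E7 fragment applied at 1 µg/mL in TBST for 1 h at 4 C; score combines spot fluorescence with its signal to noise ratio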
# [2] = hepatitis C replication reporter changes, two-sided – Huh7 cells, luciferase reporter, HCV replication inhibitor project, primary screen (AID 1109); settings: Huh7 HCV replicon luciferase reporter, 48 h; higher = more signal;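 note: huh7 hepatoma cells harbouring a luciferase neomycin HCV replicon reporter; luciferase luminescence as measure of HCV replicon replication; test concentration not given here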
# [3] = target: Left-right determination factor 2 (Homo sapiens) (UniProt O00292); assay: small molecules binding LEFTY2 protein – biochemical, small-molecule microarray, 635 nm fluorescence scan, primary screen (AID 1110); settings: higher = more signal
# [4] = target: Calmodulin-1 (Homo sapiens) (UniProt P0DP23); assay: small molecules binding calmodulin-1 with EGTA – biochemical, small-molecule microarray, Cy5-labelled CALM1, profiling panel (AID 1111); settings: Cy5-CALM1 binding fluorescence, higher = more signal;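 note: labelled calmodulin applied in Tris saline Tween buffer holding calcium plus EGTA and DTT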
# [5] = target: Calmodulin-1 (Homo sapiens) (UniProt P0DP23); assay: small molecules binding Ca-loaded calmodulin-1 – biochemical, small-molecule microarray, Cy5-labelled CALM1, plus calcium, artefact control for SMM control-protein annotation, profiling panel (AID 1112); settings: Cy5-CALM1 binding fluorescence, higher = more signal;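 note: score merges spot fluorescence with signal to noise from triplicate slides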
# [6] = probe aWnt5a binding to arrayed compounds – biochemical, biotinylated probe, 635/667 nm fluorescence, primary screen (AID 1113); settings: small-molecule microarray, higher = more signal;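 note: score merges 667 nm fluorescence intensity with signal-to-noise per printed feature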
# [7] = probe aShh binding to arrayed compounds – biochemical, biotinylated probe, 635/667 nm fluorescence, primary screen (AID 1114); settings: small-molecule microarray, higher = more signal;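 note: probe is biotin-labelled aShh protein from a stem cell growth factor screen; measures binding of labelled protein to compounds printed on the slide; score merges feature fluorescence at 667 nm with signal-to-noise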
# [8] = probe aNog binding to arrayed compounds – biochemical, biotinylated probe, 635/667 nm fluorescence, primary screen (AID 1115); settings: small-molecule microarray, higher = more signal;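 note: probe is biotinylated aNog protein used at 0.15 µg/mL for 1 h at 4 C; z-score combines 667 nm fluorescence of each spot with its signal to noise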
# [9] = target: Torsin-1A-interacting protein 1 (Homo sapiens) (UniProt Q5JTV8); assay: compound microarray binding of lysate hLAP1 – cell lysate, small-molecule microarray, COS7 lysate, 635/667 nm fluorescence, primary screen (AID 1116); settings: 635 nm fluorescence, higher = more signal
# [10] = target: Alpha-bungarotoxin (Bungarus multicinctus) (UniProt P60615); assay: compounds binding labelled alpha-BTX control protein – biochemical, small-molecule microarray, Alexa647 label, 635/667 nm fluorescence, artefact control for SMM control protein annotation, profiling panel (AID 1117); settings: alpha-BTX-A647 binding fluorescence, higher = more signal
# Alpha-bungarotoxin (Bungarus multicinctus), sequence (P60615 whole entry, looked up): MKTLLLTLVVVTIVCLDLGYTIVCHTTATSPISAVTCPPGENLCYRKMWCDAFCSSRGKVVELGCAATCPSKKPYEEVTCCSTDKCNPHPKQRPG
# Left-right determination factor 2 (Homo sapiens), sequence (O00292 whole entry, looked up): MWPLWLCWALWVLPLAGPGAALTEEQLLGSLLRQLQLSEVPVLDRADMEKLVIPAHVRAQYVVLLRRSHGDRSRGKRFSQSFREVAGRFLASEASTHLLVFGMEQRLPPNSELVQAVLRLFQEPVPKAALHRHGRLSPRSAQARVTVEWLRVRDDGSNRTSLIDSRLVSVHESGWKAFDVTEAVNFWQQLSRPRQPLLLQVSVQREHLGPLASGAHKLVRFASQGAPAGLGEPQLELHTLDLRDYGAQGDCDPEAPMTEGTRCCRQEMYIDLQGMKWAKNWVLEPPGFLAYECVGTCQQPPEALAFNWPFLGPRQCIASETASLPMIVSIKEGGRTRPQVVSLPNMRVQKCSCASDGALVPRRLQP
# Torsin-1A-interacting protein 1 (Homo sapiens), sequence (Q5JTV8 whole entry, looked up): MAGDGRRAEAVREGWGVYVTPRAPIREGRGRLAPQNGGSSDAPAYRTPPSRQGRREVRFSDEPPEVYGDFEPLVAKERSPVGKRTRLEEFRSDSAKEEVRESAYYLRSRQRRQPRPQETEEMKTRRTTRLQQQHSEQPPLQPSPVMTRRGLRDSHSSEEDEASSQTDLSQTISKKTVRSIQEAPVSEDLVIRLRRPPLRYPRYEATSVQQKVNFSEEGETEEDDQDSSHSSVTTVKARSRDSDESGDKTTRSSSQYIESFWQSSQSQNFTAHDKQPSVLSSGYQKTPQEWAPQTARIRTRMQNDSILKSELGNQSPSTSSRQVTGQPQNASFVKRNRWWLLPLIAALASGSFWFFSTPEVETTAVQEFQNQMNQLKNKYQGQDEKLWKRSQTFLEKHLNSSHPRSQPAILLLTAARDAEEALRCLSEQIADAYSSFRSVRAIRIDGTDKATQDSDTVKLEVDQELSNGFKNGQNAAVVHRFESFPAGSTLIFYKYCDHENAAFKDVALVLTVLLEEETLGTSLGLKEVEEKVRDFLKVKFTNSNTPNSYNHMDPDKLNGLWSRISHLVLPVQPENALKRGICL
Structure (SMILES),composite z-score [1],z-score [2],composite z-score [3],composite z-score [4],composite z-score [5],composite z-score [6],composite z-score [7],composite z-score [8],composite z-score [9],composite z-score [10]
COC(=O)[C@@]1(Cc2ccc(OC)cc2)[C@H]2c3cc(C(=O)N4CCCC4)n(CCc4ccccn4)c3C[C@H]2CN1C(=O)c1ccccc1,-0.091,-0.216,-0.694,1.34,0.61,0.164,1.23,1.22,0.432,0.329
CCCNC(=O)[C@@]1(C)c2ccccc2C(=O)N(Cc2cc(C(F)(F)F)cc(C(F)(F)F)c2)[C@H]1c1ccc(CO)cc1,1.23,-1.16,-0.657,0.0189,0.168,0.0377,-0.297,-0.158,1.61,0.919
O=C(NCCN1CCOCC1)[C@@H]1c2ccccc2C(=O)N(Cc2cc(F)cc(C(F)(F)F)c2)[C@H]1c1ccc(CO)cc1,1.44,-1.33,-1.61,-0.346,0.0296,-0.124,-0.214,-0.0949,0.812,-0.444
O=C1O[C@@H](c2ccccc2)[C@@H](c2ccccc2)N2[C@@H](c3ccc(O)cc3)[C@]3(C(=O)Nc4ccccc43)[C@@H](C(=O)NC[C@H](O)c3ccccc3)[C@H]12,1.13,-0.427,0.091,0.843,0.713,-0.0659,-0.0232,-0.0899,0.137,0.262
CC(C)(C)OC(=O)CC[C@@]1(C(N)=O)N=C(c2ccc(OCCCO)cc2)O[C@@H]1c1ccccc1N=[N+]=[N-],1.2,3.02,-0.038,1.03,0.774,-0.0125,0.0796,-0.504,1.12,1.22
[N-]=[N+]=NCc1ccccc1C[C@]1(C(=O)NCC(O)CO)COC(c2ccc(OCCCO)cc2)=N1 (stereo not given in full),0.912,-1.84,-0.645,2.44,0.911,0.188,-0.0341,1.17,3.34,3.01
COC(=O)[C@@]1(Cc2ccc(F)cc2)[C@H]2c3cc(C(=O)N(C)C)n(CCCNc4ccc(C(F)(F)F)cc4Cl)c3C[C@H]2CN1C(=O)c1ccccc1,1.4,-2.38,-0.385,2.36,1.31,0.284,0.391,1.53,1.37,1.85
CO[C@H]1O[C@H](CO)[C@@H](OC(=O)Nc2ccc(C(F)(F)F)cc2)[C@H](OC(=O)Nc2ccccc2)[C@@H]1OC(=O)Nc1ccccc1,1.34,0.0041,0.003,1.08,-0.778,0.0887,-0.102,-0.305,1.01,0.462
C=C(/C(=C/C[C@@H](OC(=O)c1ccncc1)c1ccc(CO)o1)c1cc(C(=O)OC)ccc1OC)C(C)C,0.838,-2.03,0.512,0.224,-0.0294,-0.063,0.0893,0.107,0.815,0.582
C[C@H]1C2[C@H](Cc3ccccc3)NC(=O)[C@]23C(=O)N[C@H](Cc2ccccc2)C(=O)N[C@H](Cc2ccccc2)C(=O)NC/C=C/CCC/C=C/C3[C@@H]2O[C@]12C (stereo not given in full),1.39,0.554,-0.0974,-0.343,-1.28,-0.124,-0.123,-0.0662,-0.564,0.617
[N-]=[N+]=Nc1ccccc1C[C@]1(C(=O)N2CCCCC2)N=C(c2ccc(OCCCO)cc2)O[C@H]1c1ccccc1N=[N+]=[N-],0.903,-2.5,-0.0089,1.46,0.605,0.2,0.294,1.87,1.21,0.703
COc1ccc([Si](C)(C)[C@@H]2[C@@H](CC(=O)N3Cc4ccccc4C[C@H]3CO)O[C@]3(C(=O)N(Cc4cccc(N5C(=O)COc6ccccc65)c4)c4ccccc43)[C@H]2C)cc1,1.2,-3.61,0.806,1.39,0.0626,-0.103,-0.214,-0.253,0.875,0.875
CO[C@H]1O[C@H](CO)[C@@H](OC(=O)Nc2ccc3c(c2)OCO3)[C@H](OC(=O)Nc2ccc3c(c2)OCO3)[C@H]1OC(=O)Nc1ccc2c(c1)OCO2,1.45,-0.36,0.265,1.52,-0.623,0.0037,0.503,0.961,1.21,0.477
Cc1ccc(C(C)CC(O)C2C=CC3C(=O)NC(=O)C3N2Nc2ccccn2)o1 (stereo not given),0.0598,-0.146,0.479,-0.409,-0.743,-0.1,-0.0626,-0.0863,0.773,-0.0054
CCCCN1CC=CC23O[C@@H]4/C=C\CCCOC(=O)C4[C@H]2C(=O)N(C(C)CO)[C@@H]3C1=O (stereo not given in full),-0.779,-0.112,-0.697,-0.573,-0.101,-0.172,-0.17,-0.186,-0.585,-0.0491
Oc1ccc2cc[n+](Cc3cccc(OC(F)(F)F)c3)cc2c1,-0.112,-0.114,0.939,-0.582,-0.77,-0.152,0.0515,-0.85,-0.0554,0.266
CCOC(=O)C[C@H]1[C@H](OC(=O)c2ccccc2-c2ccccc2)[C@@H](NC(=O)c2ccc(-c3ccccc3)cc2)c2cc(OCCCO)ccc2N1C(=O)c1ccccc1,1.26,-1.81,0.572,0.455,-0.361,-0.16,-0.282,0.0273,0.539,0.57
C=CCOC(=O)[C@H]1[C@@H]2C(=O)O[C@@H](c3ccccc3)[C@@H](c3ccccc3)N2[C@@H](c2ccc(OCCOC(=O)[C@@H]3C[C@@H]4C(=O)NCC(=O)N4[C@@H]3c3ccc(O)cc3)cc2)[C@]12C(=O)Nc1ccc(I)cc12,1.37,-1.59,1.04,1.56,0.341,-0.0519,0.131,-0.412,1.14,1.52
COc1cc2c(cc1O)C(c1ccc(CN3CCCC3)cc1)N(Cc1sc3ccccc3c1Cl)CC2 (stereo not given),0.573,-2.57,0.82,0.26,-0.935,-0.0036,-0.0626,0.151,0.0494,0.518
